Experimental findings from PubChem BioAssay AID1851 (National Center for Advancing Translational Sciences (NCATS), 2009) are described below.

About 2,600 (16%) of roughly 16,000 compounds were called active. About 20% were inconclusive and are not listed. Only a sample is shown. A number with no mark means an inactive call. The call rests on the fitted dose curve; in most records, active means well fitted curve in the direction sought with a large enough effect; inconclusive means small, poorly fitted or top-dose-only effect, or effect the other way; inactive means no such curve, though single readings can be large or run the other way.
On the % scale 0 is the no-effect control and ±100 the full control effect.

Chain of Cytochrome P450 2D6 (Homo sapiens) (P10635 whole entry, looked up): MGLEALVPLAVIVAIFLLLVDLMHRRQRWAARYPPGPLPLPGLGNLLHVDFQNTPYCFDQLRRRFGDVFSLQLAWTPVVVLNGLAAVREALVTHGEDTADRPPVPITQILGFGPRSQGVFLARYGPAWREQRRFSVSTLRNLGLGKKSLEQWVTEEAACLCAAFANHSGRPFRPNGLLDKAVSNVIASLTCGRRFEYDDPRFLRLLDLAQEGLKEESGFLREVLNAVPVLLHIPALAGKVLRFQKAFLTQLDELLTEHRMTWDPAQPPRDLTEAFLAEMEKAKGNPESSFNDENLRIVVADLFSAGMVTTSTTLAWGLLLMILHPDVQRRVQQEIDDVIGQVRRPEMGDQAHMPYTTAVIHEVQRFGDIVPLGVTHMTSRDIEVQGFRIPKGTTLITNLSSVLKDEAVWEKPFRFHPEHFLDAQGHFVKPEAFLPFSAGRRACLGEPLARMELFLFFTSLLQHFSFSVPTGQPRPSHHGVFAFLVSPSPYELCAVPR

The experiment addresses Cytochrome P450 2D6 (Homo sapiens) (UniProt P10635). The experiment in a line: Cytochrome panel assay with activity outcomes. Conditions: recombinant CYP, pro-luciferin dealkylation, luminescence, p450-cyp2d6; series mostly up to 57.1 µM.
`Cc1ccc(C2=Nc3ccccc3S[C@@H](c3cccc([N+](=O)[O-])c3)C2)cc1`: the activity, negative = inhibition was 4.11% [at 11.4 µM].

On to `Oc1ccccc1CNn1cnnc1`, for which the AC50 entry is “inactive”.

`COc1ccc(Cl)cc1NC(=O)NCCCl`: the AC50 entry is “inactive”.

`O=C(NC(=S)Nc1cccc(Cl)c1N1CCCCC1)c1ccco1`: the AC50 result was “inactive”.

As to `CC(O)CN(CCC(N)=O)CCC(N)=O` (stereo unspecified), the AC50 result is “inactive”.

With `O=c1[nH]c(=S)[nH]c(-c2ccccc2)c1Cc1c(O)ccc2ccccc12`, the activity, negative = inhibition was -6.41% [at 11.4 µM].

In the case of `CC(/C=C1\N=C(SCc2ccccc2Cl)SC1=O)=C\c1ccccc1`, the AC50 entry was “inactive”.

Consider `Cn1cccc1C(=O)N1CCC[C@@]2(CCN(c3ccncc3)C2)C1`, for which the AC50 result is “inactive”.

Turning to `N[C@H](C(=O)O)[C@@H]1C[C@@H]1C(=O)O`, the AC50 entry is “inactive”.

Consider `C/C(=N\OC(=O)c1cccc(C)c1)c1sc(-c2ccccc2)nc1C`, for which the AC50 entry is “inactive”.

With `Cc1ccc(NC(=O)N/C=C/c2ccco2)cc1C`, the AC50 result was “inactive”.

As for `Cc1ccccc1C(=O)Oc1ccc(Br)cc1C(=S)N1CCCC1`, the AC50 result is “inactive”.

For the compound `CN1CCN(c2ncc3nc(-c4cc(F)cc(F)c4)c(=O)n(C4CC4)c3n2)CC1`, the AC50 entry was “inactive”.

Consider `Cc1ccccc1-c1ccc2ncnc(-n3ccnc3)c2c1`, for which the half-maximal activity concentration (AC50) is 25.1 µM (active).

As to `CCOc1ccc(OCC)c(NC(=O)C2CCCN(S(=O)(=O)c3cccs3)C2)c1` (stereo unspecified), the AC50 result is “inactive”.

With `CCn1c(COc2ccccc2)nnc1SCC(=O)Nc1cc(OC)ccc1OC`, the AC50 entry is “inactive”.

Take `Cc1nc(SCC(=O)c2cc3ccccc3oc2=O)c(C#N)c(C)c1C(=O)Nc1ccccc1`: the AC50 result was “inactive”.

On to `CCCCN1CCC(COC(=O)c2cc(Cl)c(N)c3c2OCCO3)CC1`, for which the AC50 is 1.26 µM (active).

Take `CC(C)CN(CC(C)C)C1=N/C(=C\c2ccco2)C(=O)N1c1ccccc1`: the AC50 entry is “inactive”.

As for `CC(=O)c1c(C)nc(-c2ccccc2)n1O`, the AC50 result is “inactive”.

With `Cn1c(SCC(=O)c2ccc3c(c2)Cc2ccccc2-3)nnc1-c1ccccc1`, the AC50 entry is “inactive”.

Consider `COc1ccc(N2CCN(CCNC(=O)C3CCN(S(=O)(=O)c4cccs4)CC3)CC2)cc1`, for which the AC50 result is “inactive”.

`Cc1ccc(NC(=O)/C(=C/c2cccc([N+](=O)[O-])c2)NC(=O)C2CCCCC2)c(C)c1`: the AC50 result is “inactive”.

Consider `O=C(c1ccncc1)N1CCC2(CCCN(C(c3ccccc3)c3ccccc3)C2)CC1`, for which the AC50 was 0.0398 µM (active).

`C[C@](N)(Cc1ccc(O)c(O)c1)C(=O)O`: the AC50 entry is “inactive”.

For the compound `COC(=O)c1cc(C#N)c(NCc2ccc(Cl)cc2Cl)nc1C`, the AC50 result is “inactive”.

Turning to `CNc1ccnc(-c2c(C)noc2C)n1`, the AC50 result is “inactive”.

Regarding `COc1ncc2nc(-c3ccccc3)c(=O)n(C)c2n1`, the AC50 entry was “inactive”.

Take `Cc1ccc(O)c(-c2cc(C(F)(F)C(F)F)nc(-c3ccccc3)n2)c1`: the AC50 result was “inactive”.

Regarding `N#Cc1cc(-c2ccc(Cl)cc2)cnc1Sc1ccccc1`, the AC50 result is “inactive”.

On to `O=C(COC(=O)c1cnccn1)NCc1ccccc1`, for which the AC50 result was “inactive”.

As for `Cc1ccc(S(=O)(=O)n2c3ccccc3c3nnc(C(=O)c4ccccc4)nc32)cc1`, the activity, negative = inhibition is -14.9% [at 11.4 µM].

As for `COC(=O)c1ccccc1NC(=O)c1ccc(F)cc1`, the AC50 is 5.01 µM (active).

Take `CCC1(c2ccccc2)C(=O)NCNC1=O`: the AC50 result was “inactive”.

As for `CCOc1ccc(OCc2ccc(C(=O)N3CCc4ccccc4C3)o2)cc1`, the AC50 entry was “inactive”.

Consider `NC([N-]/N=C/c1ccccn1)=[S]=[Fe].O=S(=O)(O)O`, for which the activity, negative = inhibition is 8.09% [at 11.4 µM].

For the compound `Cc1cc(=O)[nH]c2ccccc12`, the AC50 entry was “inactive”.

As for `CCCc1cc(=O)oc2c(CN3CCOCC3)c(O)ccc12`, the AC50 was 2.24 µM (active).

With `Cc1nc(C(=O)Nc2cccc(Cl)c2Cl)nn1-c1cc(OC(C)C)c(Cl)cc1Cl`, the AC50 result was “inactive”.

Turning to `COC(=O)N1CCC[C@@]2(CCN(C(=O)Nc3ccc(OC)cc3)C2)C1`, the AC50 result is “inactive”.

Take `CCOC(=O)c1cnc(SCCc2ccccc2)nc1N`: the half-maximal activity concentration (AC50) was 2 µM (active).

On to `COc1ccc(-c2nnc(SCc3cccc(C)c3)n2N)cc1`, for which the AC50 was 14.1 µM (active).

Take `CCOC(=O)c1sc2c(c1C)c(=O)c(C(=O)OCC)cn2CC`: the AC50 result was “inactive”.

`COc1cnc(-c2ccccn2)nc1Sc1c(Cl)cccc1Cl`: the AC50 entry was “inactive”.

Take `CCCNC(=O)OC[C@@H]1O[C@H](CCO/N=C\C[C@H]2C=C[C@H](OC(C)=O)[C@@H](COC(C)=O)O2)C=C[C@@H]1Oc1ccc(OC)cc1`: the activity, negative = inhibition was -15.6% [at 11.4 µM].

With `C[N+]1(C)CCc2cc(O)c(O)cc2[C@H]1Cc1ccc(O)c(O)c1`, the activity, negative = inhibition was -2.15% [at 11.4 µM].

`Cc1ccc(C(=O)CNc2nc3c(c(=O)[nH]c(=O)n3C)n2Cc2ccccc2)cc1`: the AC50 entry is “inactive”.

Take `CCNc1ncc2nc(-c3cn(C)c4ccccc34)c(=O)n(CCC#N)c2n1`: the AC50 was 3.98 µM (active).

`O=C(N/N=C/c1ccc([N+](=O)[O-])o1)c1cc(-c2ccncc2)nc2ccccc12`: the concentration at half-maximal activity (AC50) was 14.1 µM (active).

In the case of `Cc1o[nH]c(=O)c1CC[C@H](N)C(=O)O`, the AC50 result is “inactive”.

On to `CCOC(=O)c1[nH]c(C)c(/C(O)=C2\C(=O)C(=O)N(CCN3CCOCC3)C2c2cccs2)c1C` (stereo unspecified), for which the AC50 result was “inactive”.

For `CC(C)(C)C(=O)[C@H]([C@@H](c1ccccc1)N1CCOCC1)N1CCOCC1`, the activity, negative = inhibition was 6.76% [at 11.4 µM].

As to `COCCNc1ncnc2ccc(-c3ccccc3CN(C)C)cc12`, the concentration at half-maximal activity (AC50) is 15.8 µM (active).

Consider `O=C(NNc1cccc(Cl)n1)Nc1ccccc1Cl`, for which the AC50 entry is “inactive”.

Take `CCn1cc(C(=O)O)c(=O)c2cnc(N3CCNCC3)nc21`: the AC50 result is “inactive”.

`Cn1c(=O)c2c(nc(C(=N)SCC(=O)O)n2C)n(C)c1=O`: the activity, negative = inhibition is 1.35% [at 11.4 µM].

As to `Nc1nc(SCc2ccccc2Cl)cc(C(=O)O)n1`, the activity, negative = inhibition is 4.28% [at 11.4 µM].

For the compound `CCCCc1cc(=O)oc2cc(OCC(=O)N(CC)CC)ccc12`, the concentration at half-maximal activity (AC50) is 12.6 µM (active).

For `O=C(O)CCC(=O)N1CCOc2ccc(Cl)cc21`, the AC50 result was “inactive”.

For the compound `COC(=O)c1ccc(C#CC(NP(=O)(c2ccccc2)c2ccccc2)c2ccccc2)cc1` (stereo unspecified), the AC50 result is “inactive”.

In the case of `O=C(c1ccccc1)c1c[nH]c(C(=O)NCCCN2CCOCC2)c1`, the AC50 entry was “inactive”.

As for `COc1ccc(-c2ccc(=N)n(CCCC(=O)O)n2)cc1`, the concentration at half-maximal activity (AC50) was 3.98 µM (active).

Turning to `O=C(c1cc(-c2ccco2)on1)N1CCOCC1`, the AC50 result is “inactive”.

On to `CO[C@@H]1COC(=O)[C@H](COCc2ccccc2)NC(=O)C/C=C\[C@@H](C)[C@H](OC)COC(=O)[C@@H](C)NC(=O)C/C=C\[C@H]1C`, for which the activity, negative = inhibition is 0.0549% [at 11.4 µM].

As to `COc1ccc2[nH]cc(CCNc3ncncc3-c3ccccc3Cl)c2c1`, the half-maximal activity concentration (AC50) was 0.631 µM (active).

Turning to `COc1ccc(C(=O)OC(C)CN2CCN(C)CC2)cc1OC` (stereo unspecified), the concentration at half-maximal activity (AC50) was 3.55 µM (active).

As a reminder, the AC50 is the midpoint of the concentration-response curve, whichever way the signal moves.
